An excerpt weighted towards active compounds, which were near 12% of everything screened.
HP1b chromo inh: blocks HP1-beta chromodomain binding to methylated histone tails. P83916. AlphaScreen HP1-beta / biotin-H3K9me3 peptide binding. Potency, µM (doses to about 114 µM), most hits filed as inhibitors. 0.56% of 390,000 active; note: nearly all actives have a fitted effect of over 70% in size
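HP1-beta protein (50 nM final) preincubated 30 min at room temperature with biotinylated H3(1-18)K9me3 peptide (50 nM) in PBS pH 7.4, 0.01% Tween-20, then compound added for 30 min. AlphaScreen streptavidin donor/nickel chelate acceptor beads (10 ug/mL final), 30 min dark, luminescence read.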
JMJD2A Tudor inh: inhibitors of human JMJD2A Tudor domain | O75164 | AlphaScreen JMJD2A-Tudor / H3K4me3 peptide binding | Potency, µM (titrated, usually from 114 µM), usual class: inhibitors | 4.4% of 390,000 active | AID 504339; note: nearly all actives have a fitted effect of over 50% in size
Target sequence (O75164 whole entry, looked up, the tested form may be a part): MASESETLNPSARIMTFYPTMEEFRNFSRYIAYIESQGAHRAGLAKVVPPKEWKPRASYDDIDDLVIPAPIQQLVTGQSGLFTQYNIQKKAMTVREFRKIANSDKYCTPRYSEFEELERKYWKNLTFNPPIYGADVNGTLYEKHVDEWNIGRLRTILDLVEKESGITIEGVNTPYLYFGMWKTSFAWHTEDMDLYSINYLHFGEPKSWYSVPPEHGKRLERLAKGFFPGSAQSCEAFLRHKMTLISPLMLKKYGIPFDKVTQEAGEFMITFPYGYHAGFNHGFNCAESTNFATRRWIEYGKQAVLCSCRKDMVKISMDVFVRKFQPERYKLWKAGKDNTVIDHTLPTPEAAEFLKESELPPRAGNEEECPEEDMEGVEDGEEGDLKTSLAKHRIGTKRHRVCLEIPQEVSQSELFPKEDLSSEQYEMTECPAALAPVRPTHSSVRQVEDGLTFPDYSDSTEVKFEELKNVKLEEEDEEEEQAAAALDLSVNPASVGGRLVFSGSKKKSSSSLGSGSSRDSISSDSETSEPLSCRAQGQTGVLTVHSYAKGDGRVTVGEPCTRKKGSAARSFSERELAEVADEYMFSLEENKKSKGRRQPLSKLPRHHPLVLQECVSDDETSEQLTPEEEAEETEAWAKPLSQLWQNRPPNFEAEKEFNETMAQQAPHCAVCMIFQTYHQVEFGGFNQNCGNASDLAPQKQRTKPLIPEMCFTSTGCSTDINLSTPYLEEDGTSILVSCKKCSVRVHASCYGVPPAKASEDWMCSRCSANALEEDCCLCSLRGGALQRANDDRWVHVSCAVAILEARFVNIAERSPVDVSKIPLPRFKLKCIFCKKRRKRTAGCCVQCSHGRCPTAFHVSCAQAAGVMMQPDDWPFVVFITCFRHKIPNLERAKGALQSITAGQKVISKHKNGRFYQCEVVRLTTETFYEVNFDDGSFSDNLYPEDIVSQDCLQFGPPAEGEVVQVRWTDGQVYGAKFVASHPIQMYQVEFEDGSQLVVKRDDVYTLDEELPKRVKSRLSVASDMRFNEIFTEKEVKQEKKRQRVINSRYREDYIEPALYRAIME
BAZ2B block: inhibitors of human BAZ2B bromodomain; Q9UIF8; AlphaScreen BAZ2B-H3K14Ac peptide displacement; Potency, µM (top dose mostly 114 µM), hits mostly inhibitors; 4.4% of 360,000 active; AID 504333; note: nearly all actives have a fitted effect of over 60% in size
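In this displacement format the biotinylated H3(5-23) peptide acetylated at Lys14 serves as ligand at 50 nM, with BAZ2B at 50 nM in PBS pH 7.4 containing 0.01% Tween-20. Donor and acceptor beads are 10 ug/mL final.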
G9a inh: G9a (human) methyltransferase inhibition; Potency, µM (highest dose often 102 µM), hits mostly inhibitors; AID 504332; Q96KQ7; 8.8% of 350,000 active; G9a H3K9 monomethylation, AlphaScreen, 2 h; note: nearly all actives have a fitted effect of over 75% in size
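Using a bead-based AlphaScreen, monomethylated H3K9 product from 2 h room-temperature reactions (G9a 20 nM, peptide 500 nM, SAM 20 uM) was detected with 0.5 ug/mL rabbit anti-H3K9me1 antibody.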
Sfp inh: inhibitors of Bacillus subtilis Sfp phosphopantetheinyl transferase. Potency, µM, most hits filed as inhibitors. AID 1490. Q9F4F7. Biochemical Sfp PPTase activity, qHTS. 3.5% of 310,000 active;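 note: the enzyme is Sfp with the accession as filed and its product quenches rhodamine fluorescence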
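Fluorescence-quenching assay with 15 nM Sfp, 5 uM rhodamine-CoA and 12.5 uM BHQ-2-labelled ybbR peptide in pH 7.6 Hepes/MgCl2 buffer. Enzyme was pre-incubated with compound for 15 min at room temperature. Rate was taken from the 30-min fluorescence change (525/598 nm).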
Numbers stand for hits; – = inactive; ? = inconclusive; · = no result given; [ ] = remark or other dose. Calls come from the whole dose curve; as a rule, active = well fitted curve in the direction sought with a large enough effect; inconclusive = small, poorly fitted or top-dose-only effect, or another doubt; inactive = no such curve, though single readings can be large; an effect the other way counts as inactive or inconclusive.

SMILES	HP1b chromo inh	JMJD2A Tudor inh	BAZ2B block	G9a inh	Sfp inh
COC(=O)c1ccc(C2C(C(=O)c3ccco3)=C(O)C(=O)N2CC2CCCO2)cc1 (stereo not drawn)	–	–	–	45µM	–
CCOC(=O)C1CCN(c2ncnc3c2c(-c2ccccc2)cn3-c2ccc(C)c(Cl)c2)CC1	–	–	–	–	·
COc1ccc(N2CC(C(=O)Nc3nnc(SCC(=O)NCc4ccco4)s3)CC2=O)cc1 (stereo not drawn)	–	?	50µM	45µM	50µM
Cc1ccccc1C(=O)Nc1sc2c(c1C(=O)NCc1ccco1)CCC(C(C)(C)C)C2 (stereo not drawn)	–	–	–	–	·
C/C(CCN1CCc2nc(-c3ccccc3)c(-c3ccccc3)cc2C1)=N\O[C@H](C)c1cn([C@H](CO)Cc2ccccc2)nn1	·	·	–	50µM	–
Cc1ccc(C2=NOC(=O)/C2=C\C=C\c2ccccc2)cc1	–	50µM	35µM	2.8µM	28µM
O=C(C1CC(=O)N(c2ccccc2F)C1)N1CCOCC1 (stereo not drawn)	–	–	·	·	·
CC(=O)N1CCCc2cc(S(=O)(=O)N3CCC(C(=O)NCc4ccccc4Cl)CC3)ccc21	–	–	–	–	·
C=CCOc1cccc(CNCc2ccncc2)c1	–	–	–	–	–
CCOc1cc(/C=C(\C#N)C(=O)Nc2cccc(C(=O)O)c2)cc(Br)c1OC(=O)c1ccc(OC)cc1	?	56µM	50µM	56µM	79µM
Cc1cccc(Nc2nc(N)c([N+](=O)[O-])c(NCCO)n2)c1	–	–	–	–	–
CCCCCCN(C(=O)CCCN1C(=O)NC(c2ccc([N+](=O)[O-])cc2)C(C(=O)OCc2ccccc2)=C1C)C(C)C(=O)NCCCC (stereo not drawn)	–	–	·	·	·
O=C(CCN1C(=O)/C(=C/c2ccccc2)SC1=S)Nc1ccccn1	–	?	?	–	–
COc1ccc(NC(=O)c2ccc(-c3ccccc3C(F)(F)F)o2)cc1	–	–	–	70.8µM	–
CCOC(=O)C(Cc1ccc(NC(=O)/C(=C/c2ccccc2)NC(=O)c2ccccc2)cc1)N1C(=O)c2ccccc2C1=O (stereo not drawn)	–	–	–	–	–
O=C(N/N=C\c1ccc(-c2ccccc2[N+](=O)[O-])o1)C1COc2ccccc2O1 (stereo not drawn)	–	?	?	28µM	–
COc1ccc(NC(=O)c2cc(=O)c3ccccc3o2)cc1Cl	–	–	–	56.2µM	–
O=c1oc(-c2cccc([N+](=O)[O-])c2)nc2ccccc12	–	–	–	45µM	–
O=C1c2ccccc2C(=O)N1Cc1ccncc1	·	–	·	·	·
CC(C)[C@H](NC(=O)c1ccccc1)C(=O)OCC(=O)Nc1ccc(S(=O)(=O)N2CCOCC2)cc1	–	–	·	·	·
CCCCN1/C(=C/c2cccc[n+]2C)Sc2cc(NC(C)=O)ccc21	–	28.2µM	–	44.7µM	–
CCOC(=O)C1=C(CSc2nc3c(cc2C#N)CN(C)CC3)OC(N)=C(C#N)C1c1ccc(F)cc1 (stereo not drawn)	–	?	?	39.8µM	56.2µM
Cc1cc(C=C2C(=O)CCCC2=O)c(C)n1-c1ccccc1	–	?	50µM	50µM	–
Cc1ccc(C(=O)NCCc2sc(C)nc2C)cc1	–	–	–	–	–
COc1cc2c(cc1OC)CN(Cc1cc(OC)c3c(c1)OCO3)CC2	–	8.91µM	50.1µM	?	?
SMILES	HP1b chromo inh	JMJD2A Tudor inh	BAZ2B block	G9a inh	Sfp inh
NC(=O)CC(NC(=O)c1cccc(Br)c1)c1ccc(NC2CCCCCCC2)c([N+](=O)[O-])c1 (stereo not drawn)	–	?	?	20µM	–
COC(=O)C1=C(CSc2nc3c(cc2C#N)CN(C)CC3)OC(N)=C(C#N)C1c1ccccc1F (stereo not drawn)	–	?	?	14.1µM	22.4µM
Cc1cc(C)c2c(CC(=O)N(Cc3ccccc3)C3CCS(=O)(=O)C3)coc2c1 (stereo not drawn)	–	–	–	–	·
Cc1cc(N=Nc2c(O)c3ccccc3[nH]c2=O)ccc1N=Nc1ccc(C(=O)N(C)C)cc1	–	?	?	79µM	–
COC(=O)c1c(C)sc(-c2c(-c3ccc4c(c3)OCCO4)[nH]c3[nH]c(=O)[nH]c(=O)c23)c1O	?	50.1µM	35.5µM	14.1µM	·
CC(=O)CCc1ccc(OCCCCN2CCC(Cc3ccccc3)CC2)cc1	?	3.5µM	50µM	10µM	?
O=C(NNc1nc2c(F)cccc2s1)C1COc2ccccc2O1 (stereo not drawn)	–	–	–	–	–
C#CCOCCOCCOCCNc1nc(N2CCN(C(=O)[C@H](CCCCN)n3cc([C@@H](N)CC(C)C)nn3)CC2)nc(N2CCN(C(=O)[C@H](CCCCN)n3cc([C@@H](N)CC(C)C)nn3)CC2)n1	–	–	?	?	–
COc1cccc(NC(=S)N(Cc2ccc(Cl)cc2)Cc2ccc(C(=O)O)cc2)c1	–	–	–	50µM	–
CN(CP(=O)(O)C(O)c1ccccc1)S(C)(=O)=O (stereo not drawn)	–	?	–	?	–
CCC(=O)Nc1sc2c(c1C(N)=O)CCC2	–	–	–	–	–
CCc1cccc(NC(=O)Cn2c(=O)n(-c3cccc(Cl)c3)c(=O)c3c2c2cc(C)ccc2n3C)c1	–	–	–	–	·
O=C(N/N=C/c1cc(Cl)ccc1O)c1ccc(Br)cc1	–	25.1µM	?	–	–
O=C(CC1CCOCC1)Nc1ccc(Cl)c(Cl)c1	–	–	–	39.8µM	–
COc1ccc(NC(=O)Cn2nnc(C(=O)NCc3cccs3)c2N)c(OC)c1	–	22µM	–	–	–
Clc1ccc(N2CCN(Cc3cc4ccccn4n3)CC2)cc1	·	·	·	–	–
CCOCCCN(C)C1CCN(S(=O)(=O)c2csc(C(N)=O)c2)CC1	–	–	–	–	–
Cc1ccc(C(C(=O)NCC2CCCO2)N(Cc2ccccc2)C(=O)c2ccc(-c3ccccc3)[nH]2)o1 (stereo not drawn)	–	?	40µM	–	–
CC(=O)C1=C(C)NC(SCC(=O)c2ccc(F)cc2)=C(C#N)C1c1ccco1 (stereo not drawn)	–	–	–	?	?
COc1ccc(OC(=O)C(C)N2C(=O)c3ccccc3C2=O)cc1 (stereo not drawn)	–	–	–	–	–
O=C(/C=C/c1cccc(Cl)c1)c1ccc([N+](=O)[O-])o1	–	?	10µM	?	·
CC1CN(S(=O)(=O)c2cc(C(=O)N3CCCCC3C)ccc2Cl)CC(C)O1 (stereo not drawn)	–	–	·	·	·
COc1ccc(C2=Nn3c(nnc3-c3ccccc3C)SC2)cc1OC	·	–	·	·	–
Nc1ccc2[nH]c(=S)[nH]c2c1	–	–	·	·	·
CCOC(=O)/C=C/C(=O)Nc1ccc(S(=O)(=O)Nc2c(C)cc(C)cc2C)cc1	–	–	–	–	–
SMILES	HP1b chromo inh	JMJD2A Tudor inh	BAZ2B block	G9a inh	Sfp inh
Cc1ccc(CN=c2c([N+](=O)[O-])nn(-c3ccc(Cl)cc3)n2O)cc1	?	?	?	50µM	?
COc1cccc(OCC(O)CN2CCN(CCN3C(=O)c4cccc5cccc(c45)C3=O)CC2)c1 (stereo not drawn)	–	?	–	50.1µM	–
Cc1ccc2oc(C(=O)N3CCN(Cc4nccn4C)CC3)c(C)c2c1	–	–	?	–[0.0925 µM]	–
COc1ccc(C(C)=O)cc1COC(=O)c1ccc(C)c(S(=O)(=O)N2CCOCC2)c1	–	–	–	–	·
CCCOc1cc(N(CC)CC)ccc1/C=C(/C#N)c1nc2ccc(C)cc2[nH]1	–	–	?	20µM	?
Nc1nc2ccc(C(=O)Nc3ccc(N4CCOCC4)cc3)cc2s1	–	?	·	·	·
O=C(NC(=S)Nc1ccc(N2CCOCC2)c(Cl)c1)c1sc2ccccc2c1Cl	–	–	–	1.26µM	?
COCC(=O)Nc1ncc(S(=O)(=O)c2ccc([N+](=O)[O-])cc2)s1	–	?	·	35.5µM	–
